Reference: PubChem BioAssay AID2685 (National Center for Advancing Translational Sciences (NCATS), 2010)
The campaign covered roughly 320,000 compounds. About 2,100 (0.66%) were called active. Inconclusive results (about 53%) are left out. This is one part of a sample in which actives are shown more often than they occur. Calls follow the shape of the dose curve; as a rule, active = well fitted inhibition curve with a large enough effect in the signal ratio, with a control signal flat (not every such curve was filed as active); inconclusive = small, poorly fitted or top-dose-only effect, or effect the other way, or a change in a side signal; inactive = flat fitted curve, though single readings scatter; the % refers to the signal ratio.

assay: qHTS Assay for Lipid Storage Modulators in Drosophila S3 Cells; details: BODIPY lipid droplet fluorescence, 18-24 h, cells fed with added oleic acid; cell number change: measured here: cell count max response; series mostly up to 46.1 µM;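 as to cell number change: cells counted by Cell Tracker Red CMTPX staining in the red channel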; as to lipid storage change, negative = inhibition: % is scaled to controls: 0 for no effect and ±100 for the full control effect
Procedure, shortened: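 Drosophila S3 cells loaded with oleic acid (400 uM, as added) and compounds at several concentrations; lipid droplets imaged by 488-nm laser-scanning cytometry, 500–530 nm intensity and object ratio to cell channel. Percent activity normalized to 20 uM Triacsin C.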
Potency is read from the fitted curve at half-maximal effect.

Question: Which results are given for `Cc1ccc2nc3c(cc(C(=O)NCC4CCCO4)n3C)c(=O)n2c1` (stereo unspecified)?
Answer: Potency: inactive; cell number change: 19.4%

Question: Which cell number change does the source give for `CCC(=O)c1ccc(OCC(=O)NNC(=O)c2cc(C)oc2C)cc1` here?
Answer: The cell number change was -5.72%.

Question: And the lipid storage change, negative = inhibition?
Answer: The lipid storage change, negative = inhibition was -5.26% [at 0.0737 µM] (inactive).

Question: With `Cc1ccc(NS(=O)(=O)c2ccc(Cl)s2)cc1S(=O)(=O)N(C)C` as the compound, how does the Potency read?
Answer: The Potency was “inactive”.

Question: And the cell number change?
Answer: The cell number change was 9.65%.

Question: Which Potency does the source give for `Clc1cc(CSc2ccccc2)nc(-c2ccccc2)n1` here?
Answer: Its Potency is “inactive”.

Question: Which Potency does the source give for `Cc1cccc(C(=O)NCCC(=O)NCc2ccccc2Cl)c1` here?
Answer: The Potency was 1.84 µM (active).

Question: And the cell number change?
Answer: The cell number change was -17.5%.

Question: Which results are given for `Cc1ccc(C(=O)N2CCN(c3ccc(NC(=O)c4cccnc4)cc3)CC2)cc1`?
Answer: Potency: inactive; cell number change: 4.57%

Question: Which Potency does the source give for `CCCCOC(=O)C1C2C=CC3(CN(CCc4ccccc4)C(=O)C13)O2` (stereo unspecified) here?
Answer: The Potency was “inactive”.

Question: What about the cell number change of the same compound?
Answer: Its cell number change is -8.47%.

Question: With `Cc1sc2ncnc(SCC(=O)Nc3ccc(CN4CCCC4)cc3)c2c1C` as the compound, how does the Potency read?
Answer: Its Potency is “inactive”.

Question: And the cell number change?
Answer: Its cell number change is 13.1%.

Question: Which Potency does the source give for `N#C/C(=C\C1=C(N2CCOCC2)C(=C/c2cccc([N+](=O)[O-])c2)/CC1)C(=O)Nc1ccccc1F` here?
Answer: Its Potency is 2.06 µM (active).

Question: What about the cell number change of the same compound?
Answer: Its cell number change is 1.41%.

Question: For `CC1(C)Cc2c(cnn2-c2cccc(F)c2)C(NC(=O)CN2CCCC2=O)C1` (stereo unspecified), which Potency is on record?
Answer: Its Potency is “inactive”.

Question: And the cell number change?
Answer: The cell number change was -1.15%.

Question: For `CC1Sc2ccc(S(=O)(=O)NCCc3ccc(Cl)cc3)cc2NC1=O` (stereo unspecified), which Potency is on record?
Answer: The Potency was “inactive”.

Question: With `CCCCNCC1C(Oc2ccc(Cl)cc2)C(=O)N1c1ccccc1C` (stereo unspecified) as the compound, how does the Potency read?
Answer: The Potency was “inactive”.

Question: Which results are given for `Nc1ncc(-c2nnnn2-c2ccc(Cl)cc2)c(-c2ccc(Cl)cc2)n1`?
Answer: Potency: inactive; cell number change: 22.6%

Question: Which results are given for `O=C(CN1C(=O)/C(=C/c2ccc(F)cc2)SC1=S)NC1CCS(=O)(=O)C1` (stereo unspecified)?
Answer: Potency: inactive; cell number change: -19.3%

Question: Which Potency does the source give for `CC1(C)CC(=O)C=C(NCCc2ccccc2)C1` here?
Answer: Its Potency is “inactive”.

Question: And the cell number change?
Answer: Its cell number change is 5.18%.

Question: Which results are given for `CCOc1cc(C(=O)N=c2sccn2C)ccc1OC(F)F`?
Answer: Potency: 11.6 µM (active); cell number change: -22.3%

Question: With `COC(=O)c1ccc(/C=C/C(=O)O)cc1` as the compound, how does the Potency read?
Answer: Its Potency is “inactive”.

Question: And the cell number change?
Answer: Its cell number change is 2.73%.

Question: Which results are given for `CC(C)N(C(=O)Cn1c(-c2ccccc2Cl)nc2ccccc21)c1ccccc1`?
Answer: Potency: inactive; cell number change: -7.06%

Question: What does the source list for `CC1=CC(C)C2C(=O)N(CCC[N+](C)(C)C)C(=O)C2C1` (stereo unspecified)?
Answer: Potency: inactive; cell number change: 2.72%

Question: With `CCc1nn(C(CC)C(=O)NCc2cccc(OC)c2)c(=O)c2cc3occc3n12` (stereo unspecified) as the compound, how does the Potency read?
Answer: Its Potency is “inactive”.

Question: For `Cc1ccc(OCC(O)CN2CCN(c3ccccc3)CC2)cc1` (stereo unspecified), which Potency is on record?
Answer: The Potency was “inactive”.

Question: What about the cell number change of the same compound?
Answer: Its cell number change is -26.7%.

Question: What does the source list for `CCc1cc(=O)oc2cc(OCC(=O)NCCCN3CCCC3=O)ccc12`?
Answer: Potency: inactive; cell number change: 3.54%

Question: With `O=C(Nc1ccc(S(=O)(=O)N2CCCCC2)cc1)C1CC1` as the compound, how does the Potency read?
Answer: Its Potency is “inactive”.

Question: What about the cell number change of the same compound?
Answer: The cell number change was 19.3%.

Question: Which Potency does the source give for `COC(=O)[C@H]1C2CCC(C(=O)OC)(CC2)[C@H]1C(=O)OC` here?
Answer: Its Potency is 1.3 µM (active).

Question: And the cell number change?
Answer: The cell number change was -5.5%.

Question: For `Cc1ccc(C)c(S(=O)(=O)N2CCN(C(=O)c3cccn3C)CC2)c1`, which Potency is on record?
Answer: Its Potency is “inactive”.

Question: What about the cell number change of the same compound?
Answer: The cell number change was -13.9%.
